About 83,000 compounds went through this panel and 20% of them were active in at least one assay; those are over-represented in the sample as a whole.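 In brief: 96-well plates, 48 h treatment, single concentration, percent growth endpoint.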 Unmarked numbers belong to inactive results. Calls of active or inactive are those of the source. Rule for the calls: active = growth percent below 10; inactive = the rest.

This assay concerns HL-60(TB) leukemia. Nature of the assay: NCI-60 one-dose screen, 48 h (100 = growth as untreated, 0 = no growth, -100 = all killed). Particulars: 10 µM unless noted.
Regarding `CCOC(=O)C1CSC(C)(C(=O)OCC)N1` (centres undefined), the growth was 83.8%.

Turning to `CN(C)CCn1c2ccc(Br)cc2c2nc3ccccc3nc21`, the growth was 26.2%. Under `CCOc1cc(/C=N\NC(=O)N/N=C/c2ccc(O)c(OCC)c2)ccc1O` stands -22.2% (active); under `Clc1cc(Cl)cc(Nc2ccc3c(OCCCN4CCOCC4)cccc3n2)c1`, 50.5%; under `CC1=NN(c2ccccc2)C(=O)C1C(=O)c1ccccc1` (centres undefined), 68.5%. The value for `CC12CCC3C(CCC4CC(=O)/C(=C\O)CC43C)C1CCC(=O)O2` (centres undefined) was 111%; that for `O=C(O)c1cccc2cccc(-c3c4ccc(=O)c(O)c-4oc4c(O)c(O)ccc34)c12` was 67.6%. Under `N#Cc1nc(-c2ccc(F)cc2)oc1S(=O)(=O)N1CCOCC1` stands 16%. With `CC(CN1CCN(CCOCCO)CC1)CN1c2ccccc2Sc2ccc(Cl)cc21` (centres undefined), the growth is 80.8%. On to `Cc1ccc(SCN2CCN(c3cccc(Cl)c3)CC2)cc1`, for which the growth is 111%. As for `CCN(CC)c1ccc(-c2cc(-c3cc(OC)c(OC)c(OC)c3)nc(N3CCOCC3)c2C#N)cc1`, the growth was -43.4% (active). Under `CC(=O)OCC(=O)C1CCC=CC1OC(C)=O` (centres undefined) stands 99.3%. With `O=[N+]([O-])c1ccc(C=C2C(Cl)=C(Cl)C(Cl)=C2Cl)cc1`, the growth was 34.2%. Turning to `CC(=O)OC[C@H]1OC(Sc2sc(C(=O)c3ccc(Br)cc3)c(N)c2-c2nc3ccccc3s2)[C@H](OC(C)=O)[C@@H](OC(C)=O)[C@@H]1OC(C)=O` (some centres undefined), the growth is 113%.

In the case of `COc1cc2nc(Cc3ccc(C)cc3)[nH]c(=O)c2cc1OC`, the growth is 98.7%. The value for `N#CC(=C1C=CC(=NO)C=C1)c1ccccc1` was 4.88% (active); that for `CCCCCCCCCCCCCOC(=O)c1c(C)[nH]c(/C=C2\N=C(c3ccc[nH]3)C=C2OC)c1C` was 9.46% (active); that for `O=c1[nH]c(Cl)nc2c1cnn2-c1ccccc1` was -2.45% (active). With `O=C(CCl)Oc1ccc(-c2ccccc2)c(Br)c1`, the growth is 105%.

In the case of `CC(O)CCNC(c1ccccc1)C(O)c1ccccc1` (centres undefined), the growth is 102%. The value for `O=S(=O)(NCCCNc1cc(-c2cn(-c3ccccc3)nc2-c2ccccc2)ccn1)c1ccc(C(F)(F)F)cc1` was 39.1%; that for `COc1cccc(-c2nn(C(C)(C)C)cc2-c2ccnc(NCCCNS(=O)(=O)c3cccc4ccccc34)c2)c1` was 104%; that for `CC[C@H](Nc1nc(N)nc(N)c1Cl)c1nc2cccc(NCc3ccc(C(=O)NO)cc3)c2c(=O)n1-c1ccccc1` was -34.7% (active). Under `N=S(=O)(NC(=O)c1ccc(Cl)cc1Cl)c1ccc(Br)s1` (centres undefined) stands 96.8%. Under `Cn1cc(-c2nonc2-c2cn(C)c3ccccc23)c2ccccc21` stands -27% (active); under `FC(F)(F)c1cn(CC2CNC2)c2ncnc(Cl)c12`, 73.5%. As for `C/C=C/C1=CN2C(=O)c3cc(OC4OC(C)C(NC)C(C)(O)C4O)c(C)c(O)c3N=C[C@@H]2C1` (some centres undefined), the growth is -4.33% (active). As to `CC1=NCC2NC(=O)NC(C)=C12` (centres undefined), the growth is 109%.

For `[2H]c1cc2c(c([2H])c1F)/C(=C/c1[nH]c(C)c(C(=O)NCCN(CC)CC)c1C)C(=O)N2`, the growth was 4.9% (active). Under `CC(C)CCC[C@@H](C)[C@H]1CCC2C3=CCC4C(=O)C=CC(=O)C4C3CC[C@@]21C` (some centres undefined) stands -5.46% (active). The value for `CN(C)c1ccc(/C=C(\C#N)c2nc3ccccc3n2C)cc1` was 1.21% (active). Under `O=C1Nc2ccccc2/C1=C/c1cccn1CCCCCn1c2ccccc2c(=O)c2ccccc21` stands 47.6%.

Turning to `COc1ccc(NC(=O)c2ccc(Nc3ncnc4[nH]c(C)c(C)c34)cc2)cc1`, the growth was 89.1%.

Consider `Cc1ccc(NC(=O)Cn2c(Br)nc3c2c(=O)n(C)c(=O)n3C)cc1`, for which the growth is 102%. The value for `CCCCCCn1c(-c2ccc(C(=O)O/N=C(\N)c3ccc4ccccc4c3)cc2)nc(-c2ccccc2)c1-c1ccccc1` was 2.97% (active); that for `O=C(Cn1cc(COc2ncnc3c2cnn3-c2ccccc2)nn1)Nc1ccccn1` was 105%; that for `COc1ccc(C(=O)c2sc3nc4c(c(C(F)(F)F)c3c2N)CN(C(C)=O)CC4)cc1OC` was 98.7%. Under `O=C1CN(c2ccccc2)C(=O)C1C(=O)Nc1ccc(Cl)c(Cl)c1` (centres undefined) stands 7.75% [100 µM] (active); under `Cc1nc2ccccc2n1CC1NC(=O)NC1=O` (centres undefined), 95.1%.

The record behind these values is PubChem BioAssay (NCI).
